Source: ChEMBL document CHEMBL3988442, “University of Dundee, Small-Polar-MMV Screening Library” (2021)
Hit rate of the full screen: of about 48,000 compounds, about 13,000 (27%) showed an effect of 50% or more. The list shows a part of the results.

Tested on: Wolbachia pipientis
Test: Anti-Wolbachia Cell-Based Screen
Format: functional
Set-up: scale not given: in the data most compounds retested in dose-response had high values
Conditions: 5 µM

| Structure (SMILES) | Percent Effect [%] |
| --- | --- |
| Cc1nc(C)n(C2CCCN(C(=O)Cc3cccnc3)C2)n1 (stereo unspecified) | -7.777 |
| OC1(CNCc2noc(Cc3ccccc3)n2)CNCCOC1 (stereo unspecified) | 7.869 |
| CC(NC(=O)NCCCN1CCCCCC1)c1nncn1C (stereo unspecified) | -1.343 |
| Cc1ncccc1C(=O)NC1(c2cccc(F)c2)CCOCC1 | -2.77 |
| COc1ccc(S(=O)(=O)NCC(O)c2sccc2C)cc1C (stereo unspecified) | 4.303 |
| CN(Cc1ccco1)Cc1cnc2n1CCN(c1ncccn1)CC2.O=C(O)C(F)(F)F | 6.885 |
| CCN1CCNC(=O)C12CCN(S(=O)(=O)c1ccc(F)cc1)CC2 | -6 |
| CCN1CCN(C2CCN(Cc3cc(C)on3)CC2)C1=O | -12.89 |
| Cc1cc(N2Cc3cnc(CC(C)C)nc3C2)nc(N)n1 | -9.889 |
| CC(C)c1cc(C(=O)N2CCCC2c2nc(-c3ccccc3)no2)[nH]n1 (stereo unspecified) | -1.356 |
| Cc1ccc(CNC(C)c2ccc3[nH]c(=O)[nH]c3c2)s1 (stereo unspecified) | 0.5584 |
| Cc1cnc(CN(C)C2CCN(CCc3cnn(C)c3)C2)o1 (stereo unspecified) | -1.466 |
| COc1ccccc1C1Cn2ccnc2CN1Cc1c[nH]nc1C (stereo unspecified) | 158.2 |
| CC[C@@H](CO)NC(=O)c1cc(COc2ccc(OC)cc2Cl)[nH]n1 | -9.741 |
| COc1ccc2c(c1)C(NCCc1ncc(C)s1)CCCO2 (stereo unspecified) | 17.43 |
| Cn1c(=O)c2sccc2n(Cc2ccccc2)c1=O | -1.761 |
| CCCN1CC2(CCN(C)CC2)CC1C(=O)NCCn1cc(C)cn1 (stereo unspecified) | 2.434 |
| COc1cccc(CN(C)Cc2ccccc2C#N)c1OC | -9.098 |
| O=C(CCn1c(=O)oc2ccccc21)NCC(O)c1ccccc1 (stereo unspecified) | 124.9 |
| O=C(C1CCOC1)N1CCN(Cc2cccnc2)c2ncccc2C1 (stereo unspecified) | 79.91 |
| COc1c(C)cnc(CNC(=O)CCOCc2ccccc2)c1C | 7.332 |
| O=C(NC1CC1)C1CN(C(=O)c2cnccn2)C1 | -10.02 |

| Structure (SMILES) | Percent Effect [%] |
| --- | --- |
| CNc1nc(CNC(=O)Nc2ccccc2SC)cs1 | 0.4301 |
| Cc1noc(CN2CCN(C(=O)c3ccccn3)CC2)n1 | -3.094 |
| O=C(Nc1cc(Cl)ccc1N1CCCCC1)c1ccccn1 | -5.482 |
| CCCS(=O)(=O)N1CCOC2(CCCN(c3ncc(F)cn3)C2)C1 (stereo unspecified) | -2.367 |
| Cc1cc(C)n(CC2CCCN2C(=O)c2cnc3n[nH]c(C)c3c2)n1 (stereo unspecified) | 152.9 |
| CN(C)C(=O)N1CCC2(CCCN(c3ncccn3)C2)C1.O=C(O)C(F)(F)F (stereo unspecified) | 113.7 |
| CC(C)CC(NCc1cccs1)c1ccccn1 (stereo unspecified) | 107.8 |
| Cn1c(NCC(=O)N2CCCC2)c(C#N)c(=O)n(C)c1=O | 6.318 |
| COc1c(CNCc2ccccc2Cn2cccn2)c(C)nn1C | 10.98 |
| Cc1ccccc1CC(C)(C)NC(=O)CCOc1cccc(C(N)=O)c1 | -6.35 |
| N#Cc1ccc(CN2CCCN(CCCn3cncn3)CC2)cc1 | -13.2 |
| CCc1nc(CN2CCCN(C(=O)COC)CC2)cs1 | 6.894 |
| Cc1occc1C(=O)NCC(=O)N(C)CCCOc1ccccc1 | 11.74 |
| Cc1nn(C)cc1-c1cncn1CCc1ccc2c(c1)OCCO2.Cl | 107.7 |
| CNC(=O)N1CC[C@@H]2CN(CCc3cccc(OC)c3)S(=O)(=O)[C@@H]2CC1 | -2.748 |
| CC(C)N(C)Cc1nnc2n1CCN(S(=O)(=O)C1CC1)CC2.O=C(O)C(F)(F)F | -7.825 |
| Cc1nn(C)cc1-c1cc(C(F)F)n2nc(CCC(=O)O)nc2n1 | 110.6 |
| O=C1CC(C2CCCCC2)c2c(n(C3CCCC3)[nH]c2=O)N1 (stereo unspecified) | -0.7877 |
| CN(CCOc1ccccc1Cl)S(=O)(=O)N1CCOCC1 | -15.33 |
| CCN1CC[C@@H]2OC[C@H](C(=O)NCc3cccs3)C[C@@H]2C1 | 91.2 |
| CC1=NOC(C(=O)N2CCC(O)(c3ccc4nc(C)ccc4c3)CC2)C1 (stereo unspecified) | -15.54 |
| COc1ccccc1CN1C(=O)O[C@@H]2CN(c3nc(C)cc(C)n3)C[C@@H]21 | -8.092 |

| Structure (SMILES) | Percent Effect [%] |
| --- | --- |
| CNC(=O)CCNC(=O)c1ccccc1N1CCOCC1 | -6.711 |
| CC(C)CCN1Cc2c(C(=O)N3CCCC3)nn(C)c2C1.O=C(O)C(F)(F)F | 4.332 |
| Cc1ncc2c(n1)CCCC2NC(=O)c1ccccc1C(=O)O (stereo unspecified) | 116.6 |
| CC(C)[C@H]1CN(c2ccncc2)C[C@@H]1NS(=O)(=O)N(C)C | 113.1 |
| COc1cc(CN(C)C(=O)NCCNC(=O)C2CC2)ccc1SC | 6.493 |
| CC(=O)N1N=C(c2ccccc2)OC1C(=O)NCCc1cccc(F)c1 (stereo unspecified) | 137.5 |
| Cc1ncsc1CCN(C)C(=O)c1ccc(Cn2cnnn2)cc1 | -0.04633 |
| CC[C@@]1(O)CCN(c2ncc(Cl)cc2F)C[C@H]1O | -11.81 |
| Cc1nnc(N2CCC(NS(C)(=O)=O)CC2)c(C#N)c1C | 4.066 |
| CS(=O)(=O)N1CCC(C(=O)N2CCN(Cc3cccc(Cl)c3)CC2)CC1 | -5.012 |
| Cc1nccn1C1CCCN(C(=O)CCc2nc(C(C)C)no2)C1 (stereo unspecified) | 10.57 |
| Cc1n[nH]c(C2CN(C(=O)c3ccn(C)c(=O)c3)CCO2)n1 (stereo unspecified) | 0.6849 |
| CC(=O)N1CCN(C(=O)C(C)Nc2ccc3ncsc3c2)CC1 (stereo unspecified) | -9.61 |
| O=C(NS(=O)(=O)c1cc(Cl)sc1Cl)c1cccc2c1OCCO2 | -19.53 |
| Cc1cc(C)n(CC2CN(Cc3nc(C4CC4)no3)CCO2)n1 (stereo unspecified) | 104.8 |
| COCC(=O)N1C[C@H]2CN(Cc3csc(C)n3)C(=O)[C@H]2C1.O=C(O)C(F)(F)F | -18.32 |
| CC(C)(C)n1ncc(C(=O)NCCCC(N)=O)c1C(F)(F)F | 6.459 |
| Cc1c(CN2CCOCC2)c(O)n(CCO)c(=O)c1C#N | 129.2 |
| O=C(CC1CC2(CCNCC2)c2ccccc21)NCC1CC1 (stereo unspecified) | 105 |
| COc1cccc(NC(=O)NC(C)c2ccc3c(c2)CC(=O)N3)c1 (stereo unspecified) | -1.814 |
| COc1cc(CNC2CCc3nc(C(C)C)nn3C2)cc2c1OCO2 (stereo unspecified) | -4.906 |
| CC(C)(C)C(O)CN1CCN(CC(=O)NC2CCOCC2)CC1 (stereo unspecified) | 4.367 |

| Structure (SMILES) | Percent Effect [%] |
| --- | --- |
| CCOc1cccc(C2CC(=O)NCc3nc(N4CCCC4)sc32)c1 (stereo unspecified) | -6.785 |
| O=C(O)C(F)(F)F.O=C1[C@H]2CN(c3ncccn3)C[C@H]2CN1Cc1ccncc1 | 3.817 |
| Cc1ccccc1C1(CNC(=O)N2CCC(CC(N)=O)CC2)CC1 | -8.106 |
| CCC(C)C(=O)NCc1cc(Br)c(OC)c(OC)c1 (stereo unspecified) | -3.921 |
| CCCSCC(=O)N1CCCC(CO)(CCC)C1 (stereo unspecified) | 120.7 |
| CCOC(=O)N1CCc2ccccc2C12CCNCC2.Cl | 93.5 |
| CN(CCc1ccccn1)c1cnn(C)c(=O)c1Br | 101.4 |
| COC(=O)c1ccc2ccn(CC3COCCO3)c(=O)c2c1 (stereo unspecified) | -29.12 |
| NC(=O)c1nnn(-c2ccc(Cl)cc2)n1 | 106 |
| O=C1CCNc2cc3c(cc2CN1CC1CC1)OCO3 | 89.98 |
| O=C(CN1C(=O)CCNC1=O)N1CCC(c2ccc(F)cc2)C1 (stereo unspecified) | -18.18 |
| Cc1cccc(C(C)(C)CNc2cn[nH]c(=O)c2Cl)c1 | 26.78 |
| CC(=O)N1CCN(Cn2nc(-c3ccc(F)cc3)oc2=O)CC1 | 6.471 |
| CCN1CC[C@]2(CN(C(=O)[C@H]3CCCO3)C[C@H]2c2ccccc2)C1=O | -5.714 |
| COCCC(=O)NCc1cccnc1-n1cnc2ccccc21 | -10.59 |
| COc1ncccc1NC(=O)N1CCOCC1C (stereo unspecified) | 13.85 |
| CCN1CCN(C(=O)CCc2c(C)noc2Cl)CC1 | 3.416 |
| COc1ccc(C(=O)N2CCCC(CNS(C)(=O)=O)C2)cc1F (stereo unspecified) | 1.055 |
| CC(=O)N1CCCn2nc(CNS(=O)(=O)c3cc(C)cs3)cc2C1 | -1.939 |
| Cc1cccc(COC[C@@]23CCC[C@@H]2CN(C(=O)Cc2ccco2)C3)n1 | 13.36 |
| O=C(NCCc1cccnc1)NCCc1cccs1 | -0.2291 |
| CC1CCCN1C1CCN(C(=O)c2cccc(F)c2)CC1 (stereo unspecified) | 1.778 |

| Structure (SMILES) | Percent Effect [%] |
| --- | --- |
| c1cnn(C2CN(c3nc(-c4ccncc4)nc4c3CCC4)C2)c1 | -0.2642 |
| CNc1cc(C)nc(N2Cc3cnn(Cc4ccc(F)cc4)c3C2)n1 | 67.48 |
| O=C(c1cccs1)N1CC(C(=O)N2CCCC2)C2(CCOCC2)C1 (stereo unspecified) | -9.07 |
| CCn1ncnc1C(C)Nc1cc(C2CC2)ncn1 (stereo unspecified) | 83.57 |
| O=C(C1CCN(c2ncnc3cccc(F)c23)CC1)N1CCCC1 | -3.07 |
| Fc1ccc(OCCCN2CC(n3cccn3)C2)cc1 | 3.105 |
| Cl.Cn1cc(CN(Cc2ccccc2)Cc2ccccn2)cn1 | 101.3 |
| COCCN1CCN(Cc2c(C)noc2C)Cc2cccnc21.O=C(O)C(F)(F)F.O=C(O)C(F)(F)F | -0.8432 |
| Cc1nccn1C1CCCN(C(=O)c2ccc3c(c2)CCC3)C1 (stereo unspecified) | 108.9 |
| Cc1ncsc1C(=O)NCCSCc1cccs1 | -6.016 |
| COCCN(Cc1ccc(C)cc1)Cc1nccn1C | 5.615 |
| Cc1ccc(C(NC(=O)CC2CCN(C(C)C)CC2)C(=O)O)cc1 (stereo unspecified) | -11.69 |
| CN1CCN(Cc2cccc(NCc3ncc[nH]3)c2)CC1 | -6.689 |
| Cc1[nH]nc(CCC(=O)NCC2CCCN(C3CCCC3)C2)c1C (stereo unspecified) | 91.65 |
| Cc1ncc2c(n1)C1(CCN(C(=O)C3CC3)CC1)OCC2.Cl | 134.7 |
| Cc1ccc(NC(=O)c2cccc(OCc3nnnn3C)c2)nc1 | 97.4 |
| COc1ccc(NC(=O)Cn2ccc3c(=O)n(C)ccc32)cc1OC | 174.8 |
| CC(C)(C)CN(CCC#N)C(=O)Nc1cccc(N2CCNC2=O)c1 | 7.726 |
